# According to paper PMC7862700, “An all-to-all approach to the identification of sequence-specific readers for epigenetic DNA modifications on cytosine”:
# Experiments:
# Assay in all cases: DAPPL (digital affinity profiling via proximity ligation, sequencing); 10 mM Tris-HCl pH 7.5, 50 mM NaCl, 1 mM DTT, 4% glycerol, room temperature, 30 min; GST-TFs on glutathione beads, 16-mer random dsDNA library, 0.1% formaldehyde crosslink after washing; high values mean tight binding
# Settings in all cases: protein: recombinant; tags: N-terminal GST; dsDNA, one strand shown
# ELK1 = biological target: T1, ELK1 (Homo sapiens, UniProt P19419 1-428)
# T1 sequence: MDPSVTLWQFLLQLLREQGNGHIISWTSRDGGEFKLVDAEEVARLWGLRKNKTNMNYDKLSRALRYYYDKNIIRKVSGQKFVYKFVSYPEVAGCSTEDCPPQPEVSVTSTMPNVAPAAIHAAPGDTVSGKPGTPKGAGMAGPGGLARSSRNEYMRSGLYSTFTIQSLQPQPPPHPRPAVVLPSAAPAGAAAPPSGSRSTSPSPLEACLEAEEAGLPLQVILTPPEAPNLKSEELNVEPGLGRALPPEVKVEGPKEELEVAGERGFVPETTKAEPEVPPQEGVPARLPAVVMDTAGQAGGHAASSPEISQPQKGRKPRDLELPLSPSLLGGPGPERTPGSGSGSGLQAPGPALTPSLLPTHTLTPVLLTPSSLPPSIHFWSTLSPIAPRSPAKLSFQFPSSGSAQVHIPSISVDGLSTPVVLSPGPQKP
# Outline: (§1)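 Pools were built from human transcription factors expressed in yeast as GST fusions, captured on glutathione beads and DNA-barcoded, along with a tag-only sample. Incubation with 200 nmole of a 16-mer random double-stranded DNA library lasted 30 min at room temperature in Tris/NaCl/DTT/glycerol buffer, and was followed by washing, 0.1% formaldehyde crosslinking, proximity ligation, PCR amplification and Illumina NextSeq500 sequencing. Binding signal is the quotient of each hexamer's read frequency for a factor and its frequency for the tag-only sample.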
# GABPA = biological target: T2, GABPA (Homo sapiens, UniProt Q06546 1-454)
# T2 sequence: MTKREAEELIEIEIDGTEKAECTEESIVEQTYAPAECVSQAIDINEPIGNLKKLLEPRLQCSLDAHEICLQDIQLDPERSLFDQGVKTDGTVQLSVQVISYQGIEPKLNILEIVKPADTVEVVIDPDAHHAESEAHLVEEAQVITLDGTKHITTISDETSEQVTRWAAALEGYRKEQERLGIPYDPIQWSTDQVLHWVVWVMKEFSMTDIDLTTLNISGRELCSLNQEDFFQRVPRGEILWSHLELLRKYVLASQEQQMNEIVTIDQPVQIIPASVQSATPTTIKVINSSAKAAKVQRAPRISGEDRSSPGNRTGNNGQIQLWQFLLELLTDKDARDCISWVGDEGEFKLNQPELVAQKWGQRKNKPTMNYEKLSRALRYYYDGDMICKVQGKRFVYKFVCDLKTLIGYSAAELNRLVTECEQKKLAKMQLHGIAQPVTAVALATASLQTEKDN
# Outline: as §1
# ERG = biological target: T3, ERG (Homo sapiens, UniProt P11308 1-479)
# T3 sequence: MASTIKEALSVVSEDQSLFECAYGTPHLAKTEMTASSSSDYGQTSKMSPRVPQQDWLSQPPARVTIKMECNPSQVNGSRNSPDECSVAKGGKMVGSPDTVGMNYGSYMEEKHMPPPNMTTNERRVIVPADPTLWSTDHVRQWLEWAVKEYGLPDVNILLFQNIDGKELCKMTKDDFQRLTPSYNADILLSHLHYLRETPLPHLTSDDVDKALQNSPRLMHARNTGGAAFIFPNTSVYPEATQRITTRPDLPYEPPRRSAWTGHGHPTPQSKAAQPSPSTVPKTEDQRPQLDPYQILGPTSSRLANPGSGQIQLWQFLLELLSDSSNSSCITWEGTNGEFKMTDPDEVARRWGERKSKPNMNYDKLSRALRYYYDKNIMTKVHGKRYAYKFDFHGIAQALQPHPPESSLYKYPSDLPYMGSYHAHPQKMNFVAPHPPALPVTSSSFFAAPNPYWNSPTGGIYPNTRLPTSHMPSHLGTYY
# Outline: as §1
# ELF1 = ELF1 (Homo sapiens, UniProt P32519 1-619)
# Chain of ELF1 (P32519 whole entry): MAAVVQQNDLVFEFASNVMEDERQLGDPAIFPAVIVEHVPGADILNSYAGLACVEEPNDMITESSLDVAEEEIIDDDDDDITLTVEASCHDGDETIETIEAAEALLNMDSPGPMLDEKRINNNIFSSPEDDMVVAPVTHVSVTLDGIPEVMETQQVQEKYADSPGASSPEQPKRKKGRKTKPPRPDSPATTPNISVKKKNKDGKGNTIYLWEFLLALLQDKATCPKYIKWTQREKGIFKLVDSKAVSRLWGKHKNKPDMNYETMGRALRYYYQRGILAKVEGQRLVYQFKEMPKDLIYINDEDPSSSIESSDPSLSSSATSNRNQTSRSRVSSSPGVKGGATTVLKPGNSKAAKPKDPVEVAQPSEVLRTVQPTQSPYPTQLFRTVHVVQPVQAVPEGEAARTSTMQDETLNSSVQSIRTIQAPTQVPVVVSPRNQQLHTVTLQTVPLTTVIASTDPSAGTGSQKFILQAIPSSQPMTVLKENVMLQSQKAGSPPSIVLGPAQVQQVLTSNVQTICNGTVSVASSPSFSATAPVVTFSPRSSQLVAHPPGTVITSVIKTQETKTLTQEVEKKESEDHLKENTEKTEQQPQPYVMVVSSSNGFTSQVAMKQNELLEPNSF
# Outline: as §1
# EHF = biological target: T4, EHF (Homo sapiens, UniProt Q9NZC4 1-300)
# T4 sequence: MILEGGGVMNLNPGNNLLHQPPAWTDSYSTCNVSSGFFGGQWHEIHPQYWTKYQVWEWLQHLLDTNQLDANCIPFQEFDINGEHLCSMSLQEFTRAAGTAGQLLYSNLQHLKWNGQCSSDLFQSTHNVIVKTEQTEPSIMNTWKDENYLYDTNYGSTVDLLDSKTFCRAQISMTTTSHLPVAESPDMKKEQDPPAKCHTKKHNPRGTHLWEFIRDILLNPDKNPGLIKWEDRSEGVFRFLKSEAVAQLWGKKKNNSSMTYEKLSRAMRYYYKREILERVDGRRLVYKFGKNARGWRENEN
# Outline: as §1
# SPIB = SPIB (Homo sapiens, UniProt Q01892 1-262)
# Chain of SPIB (Q01892 whole entry): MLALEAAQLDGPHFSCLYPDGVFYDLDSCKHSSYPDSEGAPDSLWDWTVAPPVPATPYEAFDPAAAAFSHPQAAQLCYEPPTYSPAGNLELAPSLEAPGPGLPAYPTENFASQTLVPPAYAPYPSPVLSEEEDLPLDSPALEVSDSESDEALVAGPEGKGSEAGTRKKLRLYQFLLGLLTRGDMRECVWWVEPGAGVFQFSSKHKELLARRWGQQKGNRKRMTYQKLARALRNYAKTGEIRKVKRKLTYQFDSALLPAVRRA
# Outline: as §1
# FEV = biological target: T5, FEV (Homo sapiens, UniProt Q99581 1-238)
# T5 sequence: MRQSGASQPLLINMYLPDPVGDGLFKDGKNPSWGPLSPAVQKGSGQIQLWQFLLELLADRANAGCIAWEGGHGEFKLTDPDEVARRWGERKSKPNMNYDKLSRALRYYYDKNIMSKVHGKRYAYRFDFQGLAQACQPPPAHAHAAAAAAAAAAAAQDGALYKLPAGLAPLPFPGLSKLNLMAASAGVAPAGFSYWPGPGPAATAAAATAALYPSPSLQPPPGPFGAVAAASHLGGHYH
# Outline: as §1
# ETV5 = ETV5 (Homo sapiens, UniProt P41161 1-510)
# Chain of ETV5 (P41161 whole entry): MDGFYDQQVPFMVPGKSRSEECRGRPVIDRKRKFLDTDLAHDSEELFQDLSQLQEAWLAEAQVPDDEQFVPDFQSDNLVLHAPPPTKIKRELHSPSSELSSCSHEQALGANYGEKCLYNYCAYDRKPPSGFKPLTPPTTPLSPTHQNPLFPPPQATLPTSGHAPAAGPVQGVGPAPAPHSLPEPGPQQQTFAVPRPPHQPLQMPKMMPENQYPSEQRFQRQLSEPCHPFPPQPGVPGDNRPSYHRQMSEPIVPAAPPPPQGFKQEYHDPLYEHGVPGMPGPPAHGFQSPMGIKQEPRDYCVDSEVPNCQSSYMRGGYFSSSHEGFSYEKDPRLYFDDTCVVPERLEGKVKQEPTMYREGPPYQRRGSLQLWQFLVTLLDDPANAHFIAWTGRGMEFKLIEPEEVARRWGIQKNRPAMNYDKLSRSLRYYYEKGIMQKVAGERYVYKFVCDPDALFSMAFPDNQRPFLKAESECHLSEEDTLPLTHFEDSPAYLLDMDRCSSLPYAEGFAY
# Outline: as §1
# ELF4 = ELF4 (Homo sapiens, UniProt Q99607 1-663)
# Chain of ELF4 (Q99607 whole entry): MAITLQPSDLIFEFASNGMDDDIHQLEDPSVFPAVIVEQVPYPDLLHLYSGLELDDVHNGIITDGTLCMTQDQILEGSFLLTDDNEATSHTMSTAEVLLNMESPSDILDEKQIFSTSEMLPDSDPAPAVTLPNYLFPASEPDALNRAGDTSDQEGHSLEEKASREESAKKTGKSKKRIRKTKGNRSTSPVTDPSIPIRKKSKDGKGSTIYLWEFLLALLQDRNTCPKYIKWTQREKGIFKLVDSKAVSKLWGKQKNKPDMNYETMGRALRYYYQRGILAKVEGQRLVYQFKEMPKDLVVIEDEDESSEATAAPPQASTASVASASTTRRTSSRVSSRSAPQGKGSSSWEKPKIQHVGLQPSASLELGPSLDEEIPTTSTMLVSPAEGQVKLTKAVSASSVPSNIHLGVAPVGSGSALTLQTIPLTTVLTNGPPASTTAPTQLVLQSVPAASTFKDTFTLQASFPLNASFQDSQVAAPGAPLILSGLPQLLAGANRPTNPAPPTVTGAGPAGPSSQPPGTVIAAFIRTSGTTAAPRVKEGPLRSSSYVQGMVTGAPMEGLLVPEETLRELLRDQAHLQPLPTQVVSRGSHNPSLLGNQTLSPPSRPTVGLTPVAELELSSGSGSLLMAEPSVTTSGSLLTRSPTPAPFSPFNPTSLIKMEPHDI
# Outline: as §1
# ELK4 = biological target: T6, ELK4 (Homo sapiens, UniProt P28324-2 1-405)
# T6 sequence: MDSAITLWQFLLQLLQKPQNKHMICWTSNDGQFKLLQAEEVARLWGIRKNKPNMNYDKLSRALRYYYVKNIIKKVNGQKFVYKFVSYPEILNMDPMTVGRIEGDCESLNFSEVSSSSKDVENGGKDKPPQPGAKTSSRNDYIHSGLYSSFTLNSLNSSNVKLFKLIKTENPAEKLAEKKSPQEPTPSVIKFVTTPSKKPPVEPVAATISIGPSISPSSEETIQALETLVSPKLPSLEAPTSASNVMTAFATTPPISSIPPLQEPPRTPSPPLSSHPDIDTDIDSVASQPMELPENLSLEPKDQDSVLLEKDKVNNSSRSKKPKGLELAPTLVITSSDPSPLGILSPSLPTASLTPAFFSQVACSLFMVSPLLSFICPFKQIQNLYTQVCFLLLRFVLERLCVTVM
# Outline: as §1
sequence,measurement,setting,value
GCTATC,binding signal,ELK1,"1.07 fold enrichment (6-mer frequency, TF over GST control)"
same,binding signal,GABPA,"1.1 fold enrichment (6-mer frequency, TF over GST control)"
same,binding signal,ERG,"1.13 fold enrichment (6-mer frequency, TF over GST control)"
same,binding signal,ELF1,"1.14 fold enrichment (6-mer frequency, TF over GST control)"
same,binding signal,EHF,"1.14 fold enrichment (6-mer frequency, TF over GST control)"
same,binding signal,SPIB,"1.1 fold enrichment (6-mer frequency, TF over GST control)"
same,binding signal,FEV,"1.08 fold enrichment (6-mer frequency, TF over GST control)"
same,binding signal,ETV5,"1.09 fold enrichment (6-mer frequency, TF over GST control)"
same,binding signal,ELF4,"1.14 fold enrichment (6-mer frequency, TF over GST control)"
same,binding signal,ELK4,"1.13 fold enrichment (6-mer frequency, TF over GST control)"
